PubChem BioAssay AID770 (SRMLSC, 2007)
Hit rate of the full screen: of about 3,300 compounds, fewer than 10 were called active.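 The calls were made as follows: active = growth inhibition above 90% in viable cell count at a single dose; inactive = growth inhibition below 90%.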 These entries were drawn from the full list.

Experiment: HT29 colon tumor cell growth inhibition, primary screen, imaging, high content imaging, 24 h, CellTiter-Glo (AID 770);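 as to condensed nuclei: share of cells whose nuclear area falls below control median minus 1.5 SD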
Conditions: HT29 cell number by imaging, at 10 µM, stronger effect = higher value; for condensed nuclei: measured here: percent cells with condensed nuclei
[1] = measured here: ATP CellTiter-Glo viability

| SMILES | growth inhibition | growth inhibition [1] [%] | condensed nuclei [%] |
| --- | --- | --- | --- |
| CCOc1ccccc1-n1c(O)c(C=Nc2c(C)n(C)n(-c3ccccc3)c2=O)c(=O)[nH]c1=O | 100% (active) | -85.3 | 5.62 |
| CCCCCCn1c(O)c(C=Nc2c(C)n(C)n(-c3ccccc3)c2=O)c(=O)[nH]c1=O | -5.94% (inactive) | -9.79 | 3.03 |
| CCCCCCn1c(O)c(C=NC2CCN(Cc3ccccc3)CC2)c(=O)[nH]c1=O | 3.03% (inactive) | 23.3 | 1.13 |
| Cn1c(O)c(C=NC2CCN(Cc3ccccc3)CC2)c(=O)n(C)c1=O | 26.8% (inactive) | 3.87 | 6.67 |
| Cc1c(N=Cc2c(O)n(CCc3ccccc3)c(=O)[nH]c2=O)c(=O)n(-c2ccccc2)n1C | 23.4% (inactive) | 16.4 | 7.53 |
| C/C(Cl)=C/CC1(CN2CCCC2=O)C(=O)NC(=O)NC1=O | -10.6% (inactive) | -8.34 | 2.87 |
| C=CCOC(=O)C1=C(C)OC(N)=C(C#N)[C@@]12C(=O)N(CC(N)=O)c1ccccc12 | 19% (inactive) | -1.1 | 5.52 |
| Cc1c2ccncc2c(C)c2c1[nH]c1ccccc12 | 95.1% (active) | 46.4 | 18.1 |
| CN1CC[C@@]23CCCC[C@@H]2[C@@H]1Cc1ccc(O)cc13 | -3.31% (inactive) | -18.2 | 4.84 |
| c1ccc2c(c1)[nH]c1cnccc12 | 36.4% (inactive) | 17.6 | 3.43 |
